Assay [1] in a line: qHTS profiling of the MIPE4 collection as inhibitors of Plasmodium falciparum (3D7) proliferation (AID 743344).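 Also: scaled between DMSO vehicle wells and 0.29 µM artemisinin as full inhibition.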 The settings on record: P. falciparum 3D7 in erythrocytes, SYBR Green DNA fluorescence, 72 h; at 28.5 µM unless noted. An outline of the steps:
(§1)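 Parasite DNA was quantified by SYBR Green I fluorescence (ex 485, em 535 nm) after overnight lysis in saponin/Triton buffer at room temperature. Cultures at 0.3% parasitemia and 2.5% hematocrit were first exposed to compound for 72 h at 37 C; signals were normalised to artemisinin (0.29 uM) and vehicle wells.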

Assay [2] in a line: qHTS profiling of the MIPE4 collection as inhibitors of Plasmodium falciparum (DD2) proliferation (AID 743345). The settings on record: P. falciparum Dd2 in erythrocytes, SYBR Green DNA, 72 h; at 28.5 µM unless noted. An outline of the steps:
as §1

Assay [3] in a line: qHTS profiling of the MIPE4 collection as inhibitors of Plasmodium falciparum (DD2) proliferation (Rep 2) (AID 743346). To be noted: P. falciparum Dd2 in erythrocytes, SYBR Green DNA, 72 h; at 28.5 µM unless noted. The essentials:
as §1
Background: In qHTS, concentration-response curves come from the screen itself.

Assay [4] in a line: High-throughput drug toxicity screening in the BPDCN cell line Cal-1 (AID 1224825). The settings on record: Cal-1 BPDCN cell viability, qHTS; at 45.8 µM (top of the series) unless noted. An outline of the steps:
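CellTiter-Glo luminescence after 48 h compound exposure; percent activity scaled with DMSO as 100% and bortezomib (9.2 uM final) as 0%. Cal-1 cells seeded at 500/well in RPMI, 10% FBS, no phenol red.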

Assay [5] in a line: qHTS assay for measurement of the activity of small molecule inhibitors on Zika virus induced Caspase-3 activity in human iPSC derived neural progenitor cells (hNPCs) (AID 1224857; active = well fitted curve in the direction sought with a large enough effect; an effect the other way counts as inactive or inconclusive; also: % of control where 0% means no effect; nearly all actives have a fitted effect of over 65% in size). An outline of the steps: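 Pretreat hNPCs with compound 1 h; infect ZIKV 2 FFU/cell; 6 h 37 C, 5% CO2; Caspase-Glo 3/7, 30 min RT; luminescence; normalize to no-virus and virus-only wells.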
Assay [6] is described as follows: qHTS assay for measurement of the activity of small molecule inhibitors on Zika virus induced Caspase-3 activity in human astrocytoma cells (AID 1224859; active = well fitted curve in the direction sought with a large enough effect; an effect the other way counts as inactive or inconclusive;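 also: plate controls were ZIKV-infected untreated cells for no effect and uninfected cells for full effect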). An outline of the steps: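 Human SNB-19 astrocytoma cells in RPMI 1640 with 10% FBS receive compound one hour ahead of Zika virus at 2 FFU/cell. After 6 h infection, caspase-3/7 activity is detected by Caspase-Glo luminescence.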

Assay [7] can be described thus: qHTS profiling for inhibitors of Plasmodium falciparum (3D7) proliferation (AID 743322).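 Also: infected erythrocytes exposed to compound for 72 h before lysis; 100% = DMSO vehicle wells and 0% = 0.29 µM artemisinin.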 To be noted: P. falciparum 3D7 proliferation; at 28.7 µM (top of the series). The essentials: as §1
Assay [8] in a line: qHTS profiling for inhibitors of Plasmodium falciparum (HB3) proliferation (AID 743324; active = well fitted curve in the direction sought with a large enough effect; an effect the other way counts as inactive or inconclusive;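 also: 100% = DMSO vehicle wells and 0% = artemisinin-treated control wells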). The settings on record: Plasmodium falciparum HB3 blood-stage proliferation; at 28.7 µM (top of the series). The essentials:
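SYBR Green fluorescence (485 ex/535 em) of lysed cultures, incubated overnight at room temperature in the dark, quantifies parasite DNA. Infected erythrocytes at 0.3% parasitemia and 2.5% hematocrit were exposed 72 h; values normalized to DMSO and 0.29 uM artemisinin controls.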

Assay [9] is described as follows: qHTS profiling of the MIPE4 collection as inhibitors of Plasmodium falciparum (HB3) proliferation (AID 743347).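 Also: plate controls were DMSO vehicle wells for no effect and artemisinin wells for full effect.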 To be noted: P. falciparum HB3 in erythrocytes, SYBR Green DNA, 72 h; at 28.5 µM unless noted. The essentials: as §1
Assay [10] can be described thus: qHTS profiling for inhibitors of Plasmodium falciparum (DD2) proliferation (AID 743323). To be noted: lower = more inhibition; at 28.7 µM (top of the series). The essentials: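 Parasite DNA quantified by SYBR Green fluorescence (ex 485, em 535 nm) after saponin/Triton lysis and overnight dark incubation. Cultures: 0.3% parasitemia, 2.5% hematocrit, 72 h, 37 C; data scaled between DMSO and 0.29 uM artemisinin.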

A short description of assay [11]: qHTS Assay for Identifying Gametocytocidal Compounds (AID 743244; active = well fitted curve in the direction sought with a large enough effect; an effect the other way counts as inactive or inconclusive;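 also: % is scaled to controls: 0 for no effect and ±100 for the full control effect; actives lower the fluorescent signal which means gametocytes are killed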). The settings on record: P. falciparum 3D7 stage III-V gametocytes, alamarBlue, 72 h; max response: stronger effect = lower value. The essentials:
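Compounds are pinned into medium, gametocytes (stage III–V, 3D7, 20,000 cells/well) added, and plates held 72 h at 37 °C in 5% CO2. AlamarBlue follows for 24 h before fluorescence reading.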

Inconclusive results are not listed. Active and inactive are the calls of the source. Unless noted, no rule for the calls is given here.

For the molecule `Cc1cn2cc(C(=O)N(C)CCO)cc(N[C@@H]3CCOc4cccc(C)c43)c2n1`, in assay [1], the parasite growth, % of DMSO control was 33.4%. This molecule also returned a parasite growth remaining, % of DMSO control (lower = more inhibition) in assay [2] of 86.7%. The parasite growth, % of control (lower = inhibition) in assay [3] was 47.2%. In addition, the viability (% of control) in assay [4] is 114%. For the same molecule, the Potency result in [5] and in assay [6] was “inactive” each time.

With `CC1(C)CCC(c2ccc(Cl)cc2)=C(CN2CCN(c3ccc(C(=O)NS(=O)(=O)c4ccc(N[C@H](CCN5CCOCC5)CSc5ccccc5)c(S(=O)(=O)C(F)(F)F)c4)cc3)CC2)C1`, in assay [7], the remaining parasite growth % (stronger effect = lower value) came out at 0.209%. The remaining proliferation (% of control), lower = more inhibition in assay [8] was -0.0239%. In assay [1], the parasite growth, % of DMSO control is 17.1%. In assay [2], this molecule came in with a parasite growth remaining, % of DMSO control (lower = more inhibition) of 8.31%. This molecule came in with a parasite growth, % of control (lower = inhibition) in [3] of 16.8%. Moreover, the growth, % of control in assay [9] came out at 9.9%. Moreover, the viability (% of control) in assay [4] came out at 16.1%. In addition, the Potency entry in [6] was “inactive”.

In the case of `Nc1ncnc2c1c(-c1cnc3[nH]ccc3c1)nn2C1CCCC1`, the parasite growth, % of DMSO control in [1] is 6.52%. Moreover, in assay [2], the parasite growth remaining, % of DMSO control (lower = more inhibition) was found to be 8.6%. This molecule also yielded a parasite growth, % of control (lower = inhibition) in [3] of 8.28%. This molecule showed a growth, % of control in assay [9] of 2.85%. Besides, the viability (% of control) in [4] was found to be 3.58%. The Potency entry in assay [5] and in [6] was “inactive” throughout.

With `COc1cc(C(=O)N2CCC(N3CCN(C)CC3)CC2)ccc1Nc1ncc2c(n1)N(C)c1ccccc1C(=O)N2C`, the parasite growth, % of DMSO control in [1] came out at 5.57%. This molecule had a parasite growth remaining, % of DMSO control (lower = more inhibition) in assay [2] of 7.18%. Moreover, the parasite growth, % of control (lower = inhibition) in assay [3] was 19.7%. Further, the growth, % of control in assay [9] was determined as 5.31%. Also, the viability (% of control) in assay [4] turned out to be 3.29%. Besides, the Potency entry in [5] and in [6] was “inactive” each time.

Regarding `COc1cc2c(Oc3ccc(-c4cnc(Nc5ccc(F)cc5)n(C)c4=O)cc3F)ccnc2cc1OCCCN1CCOCC1`, the remaining parasite growth % (stronger effect = lower value) in assay [7] was -2.59%. Also, the activity, percent of control in assay [10] is -0.143%. Besides, in [8], the remaining proliferation (% of control), lower = more inhibition was -1.33%. Also, in assay [1], the parasite growth, % of DMSO control worked out at 6.28%. The same molecule registered a parasite growth remaining, % of DMSO control (lower = more inhibition) in assay [2] of 6.26%. This molecule came in with a parasite growth, % of control (lower = inhibition) in assay [3] of 17%. Besides, the growth, % of control in assay [9] came out at 9.39%. In assay [4], the viability (% of control) was 0.783%. Also, the Potency entry in assay [5] is “inactive”.

Turning to `Nc1cc(C(F)(F)F)c(-c2cc(N3CCOCC3)nc(N3CCOCC3)n2)cn1`, the max response in [11] was -15.2% (inactive). The remaining parasite growth % (stronger effect = lower value) in assay [7] was found to be 90.8%. In addition, the remaining proliferation (% of control), lower = more inhibition in assay [8] came to 58.8%. In assay [1], this molecule came in with a parasite growth, % of DMSO control of 19.5%. The parasite growth remaining, % of DMSO control (lower = more inhibition) in [2] came out at 94%. In assay [3], this molecule displayed a parasite growth, % of control (lower = inhibition) of 41.5%. In addition, the growth, % of control in [9] is 18.9%. In addition, in assay [4], the viability (% of control) came to 11.1%. The Potency entry in [5] and in [6] was “inactive” throughout.

In the case of `Cc1c(CN2CCN(S(C)(=O)=O)CC2)sc2c(N3CCOCC3)nc(-c3cnc(N)nc3)nc12`, in [1], the parasite growth, % of DMSO control was found to be 5.64%. The parasite growth remaining, % of DMSO control (lower = more inhibition) in assay [2] amounted to 14.2%. In assay [9], this molecule registered a growth, % of control of 5.68%. Also, the viability (% of control) in assay [4] was determined as 19.3%. The Potency entry in assay [5] and in [6] was “inactive” throughout.

With `CCCCCN(CCC12CC3CC(CC(C3)C1)C2)C(=O)NCCCc1ccncc1`, the remaining parasite growth % (stronger effect = lower value) in assay [7] worked out at 7.44%. In assay [8], the remaining proliferation (% of control), lower = more inhibition was 7.47%. This molecule came in with a parasite growth, % of DMSO control in [1] of 6.26%. In assay [2], this molecule returned a parasite growth remaining, % of DMSO control (lower = more inhibition) of 11.7%. This molecule also registered a parasite growth, % of control (lower = inhibition) in assay [3] of 13.6%. In addition, in assay [9], the growth, % of control was 6.74%. Further, the viability (% of control) in [4] is 94.4%. Also, the Potency result in assay [5] and in assay [6] was “inactive” in each case.

In [1], `Nc1nc(NCCNc2ncc(-n3ccnc3)c(-c3ccc(Cl)cc3Cl)n2)ccc1[N+](=O)[O-]` showed a parasite growth, % of DMSO control of 16.9%. Moreover, the parasite growth remaining, % of DMSO control (lower = more inhibition) in [2] was determined as 80%. Further, the parasite growth, % of control (lower = inhibition) in assay [3] was 44.4%. In addition, the growth, % of control in assay [9] was determined as 4.45%. For the same molecule, the viability (% of control) in assay [4] turned out to be 4.88%. For the same molecule, the Potency result in [5] and in assay [6] was “inactive” in each case.

In turn, `CCS(=O)(=O)c1cccc(-c2cc(C(=O)NC3CCN(C)CC3)c(C)c3[nH]c4ncc(C)cc4c23)c1` came in with a parasite growth, % of DMSO control in assay [1] of 5.84%. The molecule also showed a parasite growth remaining, % of DMSO control (lower = more inhibition) in assay [2] of 9.76%. The molecule also yielded a parasite growth, % of control (lower = inhibition) in [3] of 15.1%. In addition, in [9], the growth, % of control came out at 7.05%. Besides, in assay [4], the viability (% of control) worked out at 2.47%. Besides, the Potency result in [5] and in [6] was “inactive” each time.

For `Nc1nc(-c2nn(Cc3ccccc3F)c3ncccc23)nc(N)c1N1CCOCC1`, in [11], the max response is -6.3% (inactive). The parasite growth, % of DMSO control in assay [1] is 28.3%. Moreover, the Potency entry in assay [5] and in [6] was “inactive” each time.

Molecule `CN(C1CCc2c(c3ccccc3n2CC(=O)O)C1)S(=O)(=O)c1ccc(F)cc1` (stereo unspecified) came in with a parasite growth, % of DMSO control in [1] of 15.9%. In assay [2], this molecule registered a parasite growth remaining, % of DMSO control (lower = more inhibition) of 93.1%. Also, the growth, % of control in assay [9] is 19.9%. The viability (% of control) in assay [4] came out at 39.5%. The Potency entry in [5] and in assay [6] was “inactive” throughout.

Source of the values: PubChem BioAssay (NCATS).
